Key:
Experiment in all cases: PBM binding z-score (relative to random genomic background probes); higher = stronger binding; sequences stand for … in GC…GCGATTGACAGCGTAGAATGAAGG
[1] = tested on: FXR:RXRa (NR concentration 270 nM, RXRa partner concentration 90 nM)
Procedure, shortened: (§1)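 Binding buffer was PBS pH 7.4 with 2% milk, 0.02% Triton X-100, 1 mM DTT, 0.2 mg/mL BSA and 0.4 mg/ml salmon testes DNA. In it, ligand-free nuclear receptor dimers were incubated 1 h on custom Agilent 4×180K protein-binding microarrays carrying double-stranded probes. Antibodies against each partner (one per run) detected binding, and z-scores were calculated against random background probes after regression normalization of scanned fluorescence.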

[2] = tested on: LXRa:RXRa (NR concentration 270 nM, RXRa partner concentration 90 nM)
Procedure, shortened: as §1

[3] = tested on: LXRa homodimer (NR concentration 270 nM)
Procedure, shortened: as §1

[4] = tested on: LXRb:RXRa (NR concentration 270 nM, RXRa partner concentration 90 nM)
Procedure, shortened: as §1

[5] = tested on: LXRb homodimer (NR concentration 270 nM)
Procedure, shortened: as §1

[6] = tested on: PPARa:RXRa (NR concentration 270 nM, RXRa partner concentration 90 nM)
Procedure, shortened: as §1

[7] = tested on: PPARg:RXRa (NR concentration 180 nM, RXRa partner concentration 90 nM)
Procedure, shortened: as §1

[8] = tested on: PPARg:RXRa 270nM:90nM, anti-RXR (NR concentration 270 nM, RXRa partner concentration 90 nM)
Procedure, shortened: as §1

[9] = tested on: PPARg:RXRa 30nM:10nM, anti-RXR (NR concentration 30 nM, RXRa partner concentration 10 nM)
Procedure, shortened: as §1

[10] = tested on: PPARg:RXRa 90nM:30nM, anti-RXR (NR concentration 90 nM, RXRa partner concentration 30 nM)
Procedure, shortened: as §1

[11] = tested on: PPARg:RXRa DBDmut IVT, anti-RXR (DBD mutation: RXRa K156A/R161A, NR concentration 270 nM, RXRa partner concentration 90 nM)
Procedure, shortened: as §1

[12] = tested on: PPARg:RXRa IVT, anti-PPARg (NR concentration 270 nM, RXRa partner concentration 90 nM)
Procedure, shortened: as §1

[13] = tested on: PPARg DBDmut:RXRa IVT, anti-PPARg (DBD mutation: PPARg1 K132A/R137A, NR concentration 270 nM, RXRa partner concentration 90 nM)
Procedure, shortened: as §1

[14] = tested on: PPARg DBDmut IVT, anti-PPARg (DBD mutation: PPARg1 K132A/R137A, NR concentration 270 nM)
Procedure, shortened: as §1

[15] = tested on: PPARg homodimer (NR concentration 180 nM)
Procedure, shortened: as §1

[16] = tested on: PXR:RXRa (NR concentration 270 nM, RXRa partner concentration 90 nM)
Procedure, shortened: as §1

[17] = tested on: PXR homodimer (NR concentration 270 nM)
Procedure, shortened: as §1

[18] = tested on: RARa:RXR (NR concentration 270 nM, RXRa partner concentration 90 nM)
Procedure, shortened: as §1

[19] = tested on: RARa homodimer (NR concentration 270 nM)
Procedure, shortened: as §1

[20] = tested on: RARb:RXRa (NR concentration 270 nM, RXRa partner concentration 90 nM)
Procedure, shortened: as §1

ATCGAAAGGTCGACGAGGTGGGTATACACCGTTT
PBM binding z-score [1]: 3.58
PBM binding z-score [2]: 3.27
PBM binding z-score [3]: 0.14
PBM binding z-score [4]: 2.55
PBM binding z-score [5]: 0.209
PBM binding z-score [6]: 4.1
PBM binding z-score [7]: 2.2
PBM binding z-score [8]: 2.89
PBM binding z-score [9]: 0.706
PBM binding z-score [10]: 1.6
PBM binding z-score [11]: 0.15
PBM binding z-score [12]: 1.75
PBM binding z-score [13]: 0.733
PBM binding z-score [14]: 1.26
PBM binding z-score [15]: 1.34
PBM binding z-score [16]: 2.6
PBM binding z-score [17]: 0.341
PBM binding z-score [18]: 2.98
PBM binding z-score [19]: -0.0132
PBM binding z-score [20]: 3.68

CCTTACGGGTCACGAGGTAATAGCACGACGAGCG
PBM binding z-score [1]: 6.82
PBM binding z-score [2]: 4.16
PBM binding z-score [3]: -0.00739
PBM binding z-score [4]: 3.79
PBM binding z-score [5]: 0.00142
PBM binding z-score [6]: 5.93
PBM binding z-score [7]: 7.12
PBM binding z-score [8]: 6.63
PBM binding z-score [9]: 3.83
PBM binding z-score [10]: 5.54
PBM binding z-score [11]: 4.44
PBM binding z-score [12]: 5.5
PBM binding z-score [13]: 3.05
PBM binding z-score [14]: 1.21
PBM binding z-score [15]: 4.14
PBM binding z-score [16]: 4.07
PBM binding z-score [17]: 0.0228
PBM binding z-score [18]: 5.59
PBM binding z-score [19]: 1.16
PBM binding z-score [20]: 4.46

AGGACGAGGGCAATGAGTTGATAGCACGGGTGGC
PBM binding z-score [1]: 0.665
PBM binding z-score [2]: 0.175
PBM binding z-score [3]: -0.256
PBM binding z-score [4]: -0.148
PBM binding z-score [5]: -0.403
PBM binding z-score [6]: 0.903
PBM binding z-score [7]: 1.12
PBM binding z-score [8]: 0.232
PBM binding z-score [9]: -0.168
PBM binding z-score [10]: -0.187
PBM binding z-score [11]: 1.76
PBM binding z-score [12]: 1.02
PBM binding z-score [13]: 0.439
PBM binding z-score [14]: 0.19
PBM binding z-score [15]: 0.218
PBM binding z-score [16]: 1.55
PBM binding z-score [17]: 4.82
PBM binding z-score [18]: 0.678
PBM binding z-score [19]: -0.00105
PBM binding z-score [20]: 2.12

CGTCCAAGGTCATAGGCGGTCAGTGAAGACAGAT
PBM binding z-score [1]: 7.45
PBM binding z-score [2]: 6.83
PBM binding z-score [3]: 2.89
PBM binding z-score [4]: 4.79
PBM binding z-score [5]: 0.324
PBM binding z-score [6]: 5.55
PBM binding z-score [7]: 4.7
PBM binding z-score [8]: 5.18
PBM binding z-score [9]: 1.82
PBM binding z-score [10]: 3.6
PBM binding z-score [11]: 2.93
PBM binding z-score [12]: 3.58
PBM binding z-score [13]: -0.0996
PBM binding z-score [14]: 0.332
PBM binding z-score [15]: 2.85
PBM binding z-score [16]: 5.12
PBM binding z-score [17]: 1.57
PBM binding z-score [18]: 4.75
PBM binding z-score [19]: 1.15
PBM binding z-score [20]: 4.94

ATCAAAAGGTCGTGAGGTGAGTATACAGAAAGGC
PBM binding z-score [1]: 5.1
PBM binding z-score [2]: 4.46
PBM binding z-score [3]: 0.539
PBM binding z-score [4]: 3.63
PBM binding z-score [5]: 1.22
PBM binding z-score [6]: 5.2
PBM binding z-score [7]: 4.38
PBM binding z-score [8]: 4.66
PBM binding z-score [9]: 1.92
PBM binding z-score [10]: 3.33
PBM binding z-score [11]: 0.609
PBM binding z-score [12]: 2.81
PBM binding z-score [13]: 1.96
PBM binding z-score [14]: 1.55
PBM binding z-score [15]: 2.38
PBM binding z-score [16]: 3.53
PBM binding z-score [17]: 1.09
PBM binding z-score [18]: 4.34
PBM binding z-score [19]: 1.26
PBM binding z-score [20]: 4.29

ATCGAAAGGTCGTGAGGTGGGTATACAGAAAGGC
PBM binding z-score [1]: 5.14
PBM binding z-score [2]: 4.18
PBM binding z-score [3]: 0.358
PBM binding z-score [4]: 3.28
PBM binding z-score [5]: 0.784
PBM binding z-score [6]: 4.96
PBM binding z-score [7]: 3.35
PBM binding z-score [8]: 3.96
PBM binding z-score [9]: 1.29
PBM binding z-score [10]: 2.77
PBM binding z-score [11]: -0.234
PBM binding z-score [12]: 1.94
PBM binding z-score [13]: 0.885
PBM binding z-score [14]: 1.49
PBM binding z-score [15]: 3.69
PBM binding z-score [16]: 3.36
PBM binding z-score [17]: 0.721
PBM binding z-score [18]: 4.17
PBM binding z-score [19]: 1.39
PBM binding z-score [20]: 4.05
